Assay results from PubChem BioAssay (Tox21).
Records with an inconclusive call do not appear. Where a call stands in place of a potency, no number is given. Active and inactive are the calls of the source. Calls follow the shape of the full dose curve.

assay: p53 small molecule agonists, cell-based qHTS assay with human liver microsomes: qHTS cell viability counter screen (AID 1963579); details: p53RE-bla HCT-116 viability, ATP luminescence, 16 h, HLM; series mostly up to 66 µM; also: nearly all actives have a fitted effect of over 45% in size
Description: National Center for Advancing Translational Sciences [NCATS]
Division of Preclinical Innovation [DPI]
U.S. Environmental Protection Agency [EPA]
National Institutes of Environmental Health Sciences [NIEHS]
National Toxicology Program [NTP]
U.S. Food and Drug Administration [FDA]
p53, a tumor suppressor protein, is activated following cellular insult, including DNA damage and other cellular stresses. The activation of p53 regulates cell fate by inducing DNA repair, cell cycle arrest, apoptosis, or cellular senescence. The activation of p53, therefore, is a good indicator of DNA damage and other cellular stresses. […] The activation of the reporter gene under culture conditions can be detected by fluorescence intensity. This cell line was used to screen the Tox21 10K compound library in the condition of presence of human liver microsomes and to identify agonists that activate the p53 signaling pathway after in vitro metabolic activation (Ooka et al., Archive of Toxicology 96:1975-1987, 2022).
Tox21 Assay Protocol Summary:
The p53RE-bla cells were dispensed at 4,000cells/3ul/well in 1536-well black-clear bottom plates. After the assay plates were incubated at 37 C, 5% CO2 incubator for 5 hours, 23 nL of compounds dissolved in DMSO, positive controls or DMSO only was transferred to the assay plate. Following compound addition, 3 uL of human liver microsomes (XenoTech, Kansas City, KS) at final concentration of 0.5 mg/mL and 1uL of B-Nicotinamide adenine dinucleotide 2'-phosphate (NADPH) at final concentration of 0.5 mg/mL were transferred to the assay plate. The plates were incubated at 37 C for 16 hours. 1 uL of LiveBLAzer detection mixture was added to each well and the plates were incubated at room temperature in the dark for 2 h. Fluorescence intensity at 460 and 530 nm emission and 405 nm excitation were measured by an Envision plate reader. For cell viability readout that measures cytotoxicity, 4 ul/well of CellTiter-Glo reagent was added into the assay plates using a Flying Reagent Dispenser. After 30 min incubation at room temperature, the luminescence intensity in the plates was measured using a ViewLux plate reader.
Potency is read from the fitted curve at half-maximal effect.

Row | SMILES | Potency
1 | O=C1NC(=O)C(=O)C(=O)N1 | inactive
2 | COc1ccc(-c2ccccc2)cc1NNC(=O)OC(C)C | inactive
3 | CC1(C)[C@H](/C=C2\CCSC2=O)[C@@H]1C(=O)OCc1coc(Cc2ccccc2)c1 | inactive
4 | CC(C)(C)c1ccc(CSc2cnn(C(C)(C)C)c(=O)c2Cl)cc1 | inactive
5 | CCn1cc[n+](C)c1 (tested in a mixture with another compound) | inactive
6 | C#CCN1C(=O)COc2cc(F)c(N3C(=O)C4=C(CCCC4)C3=O)cc21 | inactive
7 | CCCCCCCC(=O)Cl | inactive
8 | CCc1cc2c(s1)-n1c(C)nnc1CN=C2c1ccccc1Cl | inactive
9 | CCC(COC(=O)c1cc(OC)c(OC)c(OC)c1)(c1ccccc1)N(C)C (stereo not given) | inactive
10 | CC(=O)/C=C/c1ccc2c(c1)OCO2 | inactive
11 | CC(C)N(CCC(C(N)=O)(c1ccccc1)c1ccccn1)C(C)C (stereo not given) | inactive
12 | C=CCC1=C(C)[C@@H](OC(=O)[C@@H]2[C@@H](C=C(C)C)C2(C)C)CC1=O | inactive
13 | CC(C)=CCOc1c2occc2cc2ccc(=O)oc12 | inactive
14 | ClP(Cl)(Cl)(Cl)Cl | inactive
15 | CCOP(=S)(OCC)SCCl | inactive
16 | CC1=C2C[C@H]3[C@@H](CC=C4C[C@@H](O)CC[C@@]43C)[C@@H]2CC[C@]12O[C@@H]1C[C@H](C)CN[C@H]1[C@H]2C | inactive
17 | CCC(C)Br (stereo not given) | inactive
18 | CC(C)COP(=O)(OCC(C)C)OCC(C)C | inactive
19 | C[C@H]1CCC[C@H](O)CCCCCc2cc(O)cc(O)c2C(=O)O1 | inactive
20 | CCSCc1ccccc1OC(=O)NC | inactive

Row | SMILES | Potency
21 | CC(Cl)CN(C)C (stereo not given) | inactive
22 | CCCCn1cc[n+](C)c1.[Cl][Fe-]([Cl])([Cl])[Cl] | inactive
23 | CCOP(=S)(Oc1cnc(C(C)(C)C)nc1)OC(C)C (stereo not given) | inactive
24 | CNN | inactive
25 | ClCBr | inactive
26 | O=c1[nH]c2cc(Cl)ccc2n1C1CCNCC1 | inactive
27 | CCOP(O)OCC | inactive
28 | CCOP(=S)(OCC)OC(Cl)C(Cl)(Cl)Cl (stereo not given) | inactive
29 | CC(C(O)c1ccccc1)N(C)C/C=C/c1ccccc1 (stereo not given) | inactive
30 | CCOC(=O)COc1ccc(Cl)cc1Cl | inactive
31 | O=C(O)C1(c2ccc3c(c2)OC[C@H](Cc2ccc(-c4ccccc4)cc2)[C@H]3O)CCCC1 | 40.8 µM (active)
32 | O=C(O)/C=C\C(=O)O | inactive
33 | CC(C)Br | inactive
34 | O.O.O.O.O.O.O.O=S(=O)([O-])[O-].[Co+2] | inactive
35 | CNC(=O)Oc1cc(C)c(SC)c(C)c1 | inactive
36 | CC(C)NCC(O)c1ccc([N+](=O)[O-])cc1 (stereo not given) | inactive
37 | CO/N=C(/C1=NOCCO1)c1ccccc1Oc1ncnc(Oc2ccccc2Cl)c1F | inactive
38 | CC(Cl)(Cl)Cl | inactive
39 | CCCSP(=S)(OCC)Oc1ccc(Cl)cc1Cl (stereo not given) | inactive
40 | O=C(NC(=O)c1c(F)cccc1F)Nc1cc(Cl)c(F)c(Cl)c1F | inactive
